This note sets out measurements from PubChem BioAssay (NCATS).

Experiment [1] is described as follows: Cell Viability - HUV-EC-C (AID 542). Also: % is scaled to controls: 0 for no effect and ±100 for the full control effect; nearly all actives have a fitted effect of over 35% in size. In a few lines:
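HUV-EC-C human vascular endothelial cells, 1000/well, exposed to compound for 40 hr at 37 °C in complete medium. Intracellular ATP was read by CellTiter-Glo luminescence. AC50 came from Hill-equation fits of concentration-response data.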

Experiment [2] can be described thus: Cellular Toxicity (caspase-3) HepG2 (AID 654).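 Also: cells exposed to compound for 16 hours before reading; 0% = DMSO alone and 100% = caspase signal from 100 µM tamoxifen.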 The procedure, abridged:
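HepG2 cells (1500/well) were treated 16 h at 37 °C in complete medium, then caspase 3/7 activity was read by Caspase-Glo luminescence. Data were normalized to DMSO and 100 uM tamoxifen; AC50 came from Hill-equation fits of qHTS concentration-response.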

A short description of experiment [3]: Cellular Toxicity (caspase-3) Mesangial (AID 660).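 Also: cells exposed to compound for 16 h before the caspase read.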 The procedure, abridged:
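Human renal glomerular mesangial cells, 1000/well, 5 h at 37 C before 16 h compound treatment. Caspase-Glo 3/7 luminescence after 20 min; normalized to DMSO and 100 uM tamoxifen, AC50 from Hill fit.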

The nature of experiment [4]: Cellular Toxicity (caspase-3) Hek293 (AID 664).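 Also: cells exposed to compound for 16 h at 37 °C before readout.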 The following applies: HEK293 caspase-3 activation, DMSO = 0%, 100 µM tamoxifen = 100%; at 92.2 µM (top of the series). In a few lines: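 HEK293 cells in complete medium treated 16 h at 37 °C, then Caspase-Glo 3/7 luminescence read after 20 min at room temperature. Normalized to DMSO and 100 uM tamoxifen; AC50 from Hill fit of concentration-response.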

Experiment [5] is described as follows: Cellular Toxicity (caspase-3) NIH 3T3 (AID 666).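 Also: caspase signal read after 16 h compound exposure; 0% = DMSO basal and 100% = 100 µM tamoxifen stimulation.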 In a few lines:
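Mouse NIH 3T3 fibroblasts (1000/well) treated 16 h at 37 C; caspase-3/7 activity measured by Caspase-Glo 3/7 luminescence after 20 min. Normalized to DMSO and 100 uM tamoxifen; AC50 from Hill fits.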

A short description of experiment [6]: MultiTox-Fluor Cytotoxicity Assay - LYMP1-002 - Live Cells (AID 955). Also: % is scaled to controls: 0 for no effect and ±100 for the full control effect. In a few lines:
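Human lymphoblastoid LYMP1-002 cells, 2500/well, treated 16 h at 37 C in complete medium. Live-cell protease activity via GF-AFC fluorescence (Ex/Em 405/510) after 60 min reagent incubation; AC50 from Hill fits.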

The nature of experiment [7]: Cell Viability - LYMP1-003 - Assay at 40 hr (AID 964). Also: % is scaled to controls: 0 for no effect and ±100 for the full control effect; nearly all actives have a fitted effect of over 60% in size. In a few lines: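 LYMP1-003 human lymphoblastoid cells, 2500/well, preincubated 5 h at 37 C, then treated with compound for 40 h at 37 C. Intracellular ATP read by CellTiter-Glo luminescence after 30 min at room temperature; AC50 from Hill-equation fits.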
The nature of experiment [8]: Cell Viability - LYMP2-004 (AID 966).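 Also: plate controls were DMSO only for no effect and tetraoctylammonium bromide control for full effect; nearly all actives have a fitted effect of over 65% in size.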 In a few lines: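 Lymphoblastoid LYMP2-004 cells, 2500 per well, were preincubated for 5 hr and then treated with compound for 24 h at 37 C in complete medium. Viability was read as cellular ATP by CellTiter-Glo luminescence, and AC50 values were taken from Hill fits to concentration-response data.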
Experiment [9] is described as follows: Cell Viability - LYMP2-009 (AID 968).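 Also: 0% = DMSO alone and the full-kill end = tetraoctylammonium bromide at 92 µM; nearly all actives have a fitted effect of over 55% in size.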
Experiment [10] in a line: Cell Viability - LYMP2-011 (AID 969).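 Also: 0% = DMSO only and full inhibition = 92 µM tetraoctylammonium bromide; nearly all actives have a fitted effect of over 60% in size.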 The procedure, abridged:
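2500 cells/well in complete medium, compound-treated 24 h at 37 C. Viability read as intracellular ATP by CellTiter-Glo luminescence after 30 min at room temperature. AC50 from Hill fits of qHTS concentration-response data.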

A short description of experiment [11]: Cell Viability - LYMP2-025 (AID 976).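 Also: plate controls were DMSO only for no effect and tetraoctylammonium bromide control for full effect.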 In a few lines: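 Human lymphoblastoid LYMP2-025 cells, 2500/well, exposed 24 h at 37 C in complete medium in 1536-well qHTS. Viability as cellular ATP by CellTiter-Glo luminescence; AC50 from Hill fits of concentration-response data.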
Experiment [12] addresses Vitamin D3 receptor (Homo sapiens) (UniProt P11473). Briefly: qHTS assay for small molecule agonists of vitamin D receptor signaling (AID 588543; calls by dose curve;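 also: 0% = DMSO basal and 100% = reference agonist control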). The procedure, abridged: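 VDR-UAS-bla HEK293T cells, 2000/well, 2% charcoal-stripped FBS; compound titration 16 h at 37 C; CCF4 beta-lactamase ratio read. Normalized to 50 nM 1-alpha,25-dihydroxyvitamin D3 (100%) and DMSO; Hill fit gives EC50, efficacy.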
A general note: In qHTS, concentration-response curves come from the screen itself.

The nature of experiment [13]: qHTS assay for small molecule activators of the p53 signaling pathway (AID 651743; active = well fitted activation curve with a large enough effect in the signal ratio, not every such curve was filed as active; the % refers to the signal ratio; also: % of control where 0% means no effect). The note with it: HCT-116 p53RE-bla, beta-lactamase FRET ratio, 16 h; activation: stronger effect = higher value. The procedure, abridged: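 Read-out is fluorescence intensity from the LiveBLAzer B/G FRET substrate, added for 2 hours at room temperature after HCT-116 p53RE-bla cells had been incubated with compounds for 16 hours at 37 C.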

The target of experiment [14] is Nuclear receptor ROR-gamma (Homo sapiens) (UniProt P51449). Briefly: qHTS assay for small molecule antagonists of the retinoid-related orphan receptor gamma (ROR-gamma) signaling pathway (AID 651802).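 Also: luciferase reporter luminescence driven by ROR response element; % is scaled to controls: 0 for no effect and ±100 for the full control effect; nearly all actives have a fitted effect of over 60% in size.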 In a few lines:
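CHO cells with TET-inducible ROR-gamma and RORE-luciferase reporter, dosed then doxycycline-induced. After 16 h at 37C, One-Glo luminescence read; decreased signal indicates antagonism.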

The nature of experiment [15]: qHTS assay for small molecule agonists of the antioxidant response element (ARE) signaling pathway measured by Nrf2-dependant transcriptional activity (AID 720636; active = well fitted curve in the direction sought with a large enough effect in the repeat runs; an effect the other way counts as inactive or inconclusive;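 also: HepG2 cells with an ARE-driven luciferase reporter; % of control where 0% means no effect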). The procedure, abridged:
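Reporter gene assay, HepG2 ARE-luc: 16 hr compound, 37 C, 5% CO2; read-out luciferase luminescence.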

Experiment [16] is described as follows: qHTS assay for small molecule agonists of the antioxidant response element (ARE) signaling pathway measured by Nrf2-dependant transcriptional activity - cell viability counter screen (AID 720653; active = well fitted curve in the direction sought with a large enough effect in the repeat runs; an effect the other way counts as inactive or inconclusive; also: % is scaled to controls: 0 for no effect and ±100 for the full control effect). The note with it: ARE-bla HepG2 viability, CellTiter-Glo ATP luminescence, 16 h; stronger effect = lower value. The procedure, abridged:
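Cytotoxicity counter screen: intracellular ATP quantified by CellTiter-Glo luminescence in the same ARE-bla HepG2 plates, after 16 h compound exposure and a 2 h beta-lactamase substrate step.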

A short description of experiment [17]: Cellular Toxicity (caspase-3) MRC-5 (AID 659).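 Also: 0% = DMSO basal and 100% = 10 µM staurosporine.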 The procedure, abridged: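 Concentration-dependent caspase 3/7 activation is measured in human normal lung fibroblasts (MRC-5) following 16-hour treatment. AC50 values come from standard Hill-equation modeling of luminescence normalized to DMSO and 10 uM staurosporine.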
The nature of experiment [18]: Cell Viability - LYMP2-026 (AID 989). Also: % is scaled to controls: 0 for no effect and ±100 for the full control effect; nearly all actives have a fitted effect of over 50% in size. The procedure, abridged: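 Human lymphoblastoid LYMP2-026 cells, 2500/well, exposed to compound 24 h at 37 C in complete medium. Viability as intracellular ATP by CellTiter-Glo luminescence; AC50 from Hill fits of qHTS concentration-response.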
Experiment [19] can be described thus: qHTS assay for small molecule disruptors of the mitochondrial membrane potential - 1 hr assay (AID 651754; calls by dose curve; also: nearly all actives have a fitted effect of over 35% in size; also: potency is read from the fitted curve at half-maximal effect). The procedure, abridged: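 HepG2 cells, attached overnight, were exposed to compound for 1 hr at 37C, then stained 30 min with a potentiometric dye. Ratio of red aggregate (590nm) to green monomer (535nm) fluorescence reports membrane potential; collapse shifts signal toward green.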

The nature of experiment [20]: Cell Viability - LYMP2-017 (AID 972). Also: % is scaled to controls: 0 for no effect and ±100 for the full control effect; nearly all actives have a fitted effect of over 55% in size. The procedure, abridged: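 LYMP2-017 human lymphoblastoid cells (2500/well) settled 5 hr at 37 C, then exposed to compound 24 hr at 37 C in complete medium. Viability taken as intracellular ATP by CellTiter-Glo luminescence after 30 min at RT; AC50 from Hill fits.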

Several values for one entry are separate records, joined by “and”; a condition that tells them apart may be missing. Equal entries are not always repeated. Unmarked numbers belong to inactive results. Results filed as inconclusive are left out. Activity calls are given as the source filed them. Unless noted, calls follow the shape of the dose curve; as a rule, active = well fitted curve in the direction sought with a large enough effect; inconclusive = small, poorly fitted or top-dose-only effect, or another doubt; inactive = no such curve, though single readings can be large; an effect the other way counts as inactive or inconclusive.

Chain of Vitamin D3 receptor (Homo sapiens) (P11473 whole entry, looked up): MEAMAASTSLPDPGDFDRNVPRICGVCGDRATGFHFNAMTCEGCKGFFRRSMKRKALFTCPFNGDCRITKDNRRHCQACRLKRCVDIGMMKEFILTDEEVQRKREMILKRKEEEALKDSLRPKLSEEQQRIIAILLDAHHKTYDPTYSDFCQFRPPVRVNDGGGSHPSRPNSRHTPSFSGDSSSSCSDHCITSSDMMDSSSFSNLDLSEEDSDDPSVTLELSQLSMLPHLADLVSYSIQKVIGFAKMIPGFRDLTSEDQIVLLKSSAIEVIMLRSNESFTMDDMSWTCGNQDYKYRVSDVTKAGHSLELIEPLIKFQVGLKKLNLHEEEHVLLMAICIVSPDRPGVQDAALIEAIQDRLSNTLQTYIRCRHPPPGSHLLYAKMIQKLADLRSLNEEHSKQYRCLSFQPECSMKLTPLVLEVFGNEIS
Chain of Nuclear receptor ROR-gamma (Homo sapiens) (P51449 whole entry, looked up): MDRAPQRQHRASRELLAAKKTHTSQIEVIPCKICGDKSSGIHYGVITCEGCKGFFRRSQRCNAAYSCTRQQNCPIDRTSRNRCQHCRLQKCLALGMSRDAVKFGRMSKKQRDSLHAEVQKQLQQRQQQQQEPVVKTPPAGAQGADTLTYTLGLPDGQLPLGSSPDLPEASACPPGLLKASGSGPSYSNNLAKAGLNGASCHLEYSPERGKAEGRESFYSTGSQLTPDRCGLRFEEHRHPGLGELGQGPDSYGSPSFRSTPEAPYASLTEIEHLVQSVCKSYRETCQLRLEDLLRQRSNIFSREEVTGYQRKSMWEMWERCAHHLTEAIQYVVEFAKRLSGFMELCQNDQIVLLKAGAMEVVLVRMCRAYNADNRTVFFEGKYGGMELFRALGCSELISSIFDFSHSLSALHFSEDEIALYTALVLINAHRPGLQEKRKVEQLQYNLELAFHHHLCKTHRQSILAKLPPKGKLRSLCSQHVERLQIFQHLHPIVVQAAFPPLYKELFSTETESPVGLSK

Consider `Nc1ccccc1-c1ccccc1`, for which the Potency result in experiment [1], in experiment [5], in experiment [7], in experiment [8], in experiment [9] and in [10] was “inactive” in each case. Moreover, the Potency entry in experiment [11], in [14] and in [15] was “inactive” throughout. Moreover, the molecule was called inactive in experiment [2], in experiment [3], in experiment [6] and in experiment [12]. The caspase-3 activation in experiment [4] was 1.72%. In experiment [13], the activation is -6.93%. Also, in experiment [16], the max response was -2.88%.
On to `ClCCCCl`, for which the Potency entry in [1], in experiment [5], in experiment [7], in experiment [9], in experiment [10] and in [11] was “inactive” throughout. Also, the Potency result in experiment [18], in experiment [19], in experiment [14] and in experiment [15] was “inactive” throughout. Further, the molecule was classed as inactive in [2], in [17], in experiment [3], in experiment [6] and in experiment [12]. Further, in experiment [4], the caspase-3 activation was -1.63%. Also, the activation in [13] is -3.64%. Further, the max response in experiment [16] was 1.55%.
Regarding `C=C(Cl)CSC(=S)N(CC)CC`, the call in [2], in experiment [17], in experiment [3], in [6] and in experiment [12] was inactive. The caspase-3 activation in [4] is 0.963%. The Potency entry in experiment [5], in experiment [7], in experiment [8], in experiment [10], in experiment [11] and in experiment [18] was “inactive” in each case. For the same molecule, the Potency entry in experiment [19], in experiment [14] and in experiment [15] was “inactive” throughout. Besides, in [13], the activation is -1.91%. The max response in experiment [16] was -13%.
For the molecule `S=c1[nH]c2ccccc2[nH]1`, the Potency entry in [1], in [5], in experiment [7], in experiment [8], in [9] and in experiment [10] was “inactive” in each case. Besides, the Potency entry in experiment [20], in experiment [18], in experiment [19] and in experiment [15] was “inactive” in each case. In addition, the outcome in experiment [2], in experiment [17], in [3] and in experiment [6] was inactive. Besides, in [4], the caspase-3 activation is 0.513%. Moreover, the activation in experiment [13] is -4.45%.
Take `CCCCCOC(=O)c1ccccc1C(=O)OCCCCC`: the Potency entry in experiment [1], in experiment [5], in experiment [7], in experiment [8], in experiment [9] and in experiment [20] was “inactive” in each case. Also, the Potency entry in experiment [11], in experiment [18], in experiment [19], in experiment [14] and in experiment [15] was “inactive” throughout. The molecule was called inactive in experiment [17], in experiment [3] and in [12]. In addition, in experiment [4], the caspase-3 activation was 3.92%. Further, in [13], the activation is -1% and 1.8%. Moreover, in experiment [16], the max response was 0.29% and 4.72%.
`N#C/C(N)=C(/N)C#N`: the Potency entry in experiment [1], in [5], in [7], in experiment [8], in experiment [10] and in experiment [20] was “inactive” in each case. The Potency result in [11], in [18], in experiment [19], in [14] and in experiment [15] was “inactive” throughout. For the same molecule, the molecule was classed as inactive in experiment [2], in experiment [17], in experiment [3] and in [12]. For the same molecule, the caspase-3 activation in experiment [4] was -2.4%. The activation in [13] was 1.55%. Further, the max response in experiment [16] was -10.7%.
In the case of `O=[N+]([O-])c1ccc2c3c(cccc13)CC2`, the Potency entry in experiment [1], in experiment [5], in experiment [7], in [8], in experiment [9] and in [10] was “inactive” throughout. Also, the Potency result in [20], in experiment [14] and in [15] was “inactive” in each case. The call in [2], in [17], in [6] and in [12] was inactive. Also, in [13], the activation is -4.24% and -1.29%. For the same molecule, the Potency in [19] is 37.6 µM (active). Further, in experiment [16], the max response is 3.04% and 5.87%.
